In the library only some 5.3% were active in any assay of this set; here they are far more common.
VACV mCherry inh: qHTS for Stage-Specific Inhibitors of Vaccinia Orthopoxvirus: mCherry Reporter Primary qHTS | Vaccinia virus mCherry reporter infection, fluorescence | 0.63% of 310,000 active | AID 720579, 2013 | Potency, µM (titrated, usually from 36.5 µM), for the others: top-dose activity change, negative = inhibition, most hits filed as inhibitors; calls by dose curve; tested in A549 cells; note: nearly all actives have a fitted effect of over 35% in size
MARV entry inh: qHTS for inhibitors of binding or entry into cells for Marburg Virus. Marburg virus pseudotyped entry inhibition, cell reporter. Potency, µM (highest dose often 37.8 µM), without a hit: at the highest dose activity change, negative = inhibition, most hits filed as inhibitors. 1.8% of 300,000 active; calls by dose curve; tested in HEK293 cells
Vaccinia Venus: qHTS for Stage-Specific Inhibitors of Vaccinia Orthopoxvirus: Venus Reporter Primary qHTS. Vaccinia virus Venus reporter expression, fluorescence. Potency, µM (titrated, usually from 36.5 µM), for the others: at the top dose activity change, negative = inhibition, usual class: inhibitors. 0.46% of 330,000 active. AID 720580, 2013; calls by dose curve; tested in A549 cells; note: nearly all actives have a fitted effect of over 30% in size
HCV inhibitor: qHTS Assay for Inhibitors of Hepatitis C Virus (HCV); Huh7.5.1 HCVcc-Cre infection, luciferase reporter, 44 h; Potency, µM (titrated, usually from 41.8 µM), for the others: at the top dose activity change, negative = inhibition, usual class: inhibitors; 3.4% of 340,000 active; AID 651820, 2012; active = well fitted inhibition curve with a large enough effect; inconclusive = small, poorly fitted or top-dose-only effect, or another doubt; inactive = no such curve, though single readings can be large or run the other way
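HCVcc-Cre virus at an moi near 0.5 was added right after compound to cells cultured 4 h from seeding (1,000 cells/well). Luciferase activity was determined 44 h later, 15 min after substrate addition at RT.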
LASV entry inh: qHTS for Inhibitors of binding or entry into cells for Lassa Virus; Lassa virus pseudotype entry inhibition, cell reporter; Potency, µM (doses to about 37.9 µM), without a hit: top-dose activity change, negative = inhibition, usual class: inhibitors; 1.2% of 300,000 active; calls by dose curve; tested in HEK293 cells; note: nearly all actives have a fitted effect of over 50% in size
FMDV antiviral: High Throughput Screening for Foot and Mouth Disease Virus Antivirals; FMDV antiviral cell-based qHTS; Potency, µM (doses to about 57.9 µM), for inactives: at the highest dose activity change, negative = inhibition, hits mostly inhibitors; 1.2% of 410,000 active; AID 1159524, 2015; calls by dose curve; tested in HEK293T cells; note: read-out not given here; nearly all actives have a fitted effect of over 45% in size
An asterisk follows results filed as active; i = inactive; ? = inconclusive; nt = not tested or not shown; [ ] = remark or other dose. % is set by controls: 0 for no effect and ±100 for the full control effect; potency is the fitted concentration of half-maximal effect.

SMILES | VACV mCherry inh | MARV entry inh | Vaccinia Venus | HCV inhibitor | LASV entry inh | FMDV antiviral
O=C(NC(O)C(=O)c1ccccc1)c1ccccn1 (configuration not stated) | -14% | -8%[46.1 µM] | 2% | 6% | -1%[46.1 µM] | 46%
CCOc1ccc(C(=O)/C=C/c2ccc(OC)c(OC)c2)cc1 | -22% | ? | -20% | ? | ? | ?
CCCCOc1ccc(-c2nnc(-c3ccncc3)o2)cc1 | nt | ? | nt | ? | ? | -11%
COc1nc(-c2ccncc2)nc2ccccc12 | -17% | -29% | -10% | ? | 27% | -18%
O=C(CNc1cccc(S(=O)(=O)N2CCOCC2)c1)Nc1ccc(C(F)(F)F)cc1 | -12% | ? | -23% | ? | -19% | 32µM*
Cc1nc(NC(=O)CSc2nc3cccnc3n2C2CCCCC2)sc1C | -3% | -10%[46.1 µM] | -25% | 2% | -18% | -24%
S=C(Nc1ccc(Cl)cc1)c1nc2ccccc2s1 | nt | ? | -18% | -25% | 11% | 10%
NC(=S)N/N=C/c1ccc(C(F)(F)F)cc1 | 1.8µM* | -21% | ? | -7% | ? | -4%
O=C(CSc1ncnc2c1oc1ccccc12)N1CCN(c2ccccc2)CC1 | nt | 1% | nt | -23% | 6% | 0%
NC(Cc1ccc(N(CCCl)CCCl)cc1)C(=O)O (configuration not stated) | i | 5.8µM* | -11% | nt | 2.9µM* | 12%
Fc1ccc(Nc2c3c(nc4ccccc24)CCC3)cc1 | -28% | ? | -23% | 14µM* | ? | -26%
CC(=O)O[C@@H](C)C[N+](C)(C)C | nt | -21% | nt | nt | nt | nt
O=C(Nc1ccccc1)N1CCc2c([nH]c3ccccc23)C1C(F)(F)F (configuration not stated) | ? | ? | ? | ? | ? | -11%
Cc1nn(-c2ccccc2)c(C)c1/C=N/n1c(-c2ccc(C(C)(C)C)cc2)n[nH]c1=S | nt | -26% | -22% | ? | 0.11µM* | -8%
C/C(=N/NC(=O)c1cc(C2CC2)[nH]n1)c1cccs1 | -4% | 10µM* | -17% | -11% | 2.6µM* | -74%
O=C(Cn1c(=O)c2cccn2c2cccnc21)N1CCN(c2ccc(Cl)cc2)CC1 | nt | nt | nt | 13µM* | nt | ?
Cc1cc(C)c(-c2c(N)cc(Br)cc2Br)c(N)c1 | 13µM* | ? | -12% | ? | -28%[46.1 µM] | ?
C=CCOC(=O)C(C(C)=O)[C@@H](NC(=O)OC)c1cccs1 (some centres not stated) | nt | -6%[14.2 µM] | nt | nt | nt | nt
O=C(O)COc1ccccc1C(Nc1cccnc1)c1cc(Cl)c2cccnc2c1O (configuration not stated) | -2% | 17%[46.1 µM] | -2% | 2% | 27%[46.1 µM] | -6%
CC1CCCN(CCCCOc2cccc(Br)c2)C1 (configuration not stated) | -16% | 2.9µM* | -18% | ? | 3.3µM* | -16%
COc1ccccc1CNC(=O)CNC(=O)N1CC(=O)Nc2ccccc21 | nt | nt | nt | 5% | nt | -11%
NNC(=O)Nc1cccc(C(F)(F)F)c1 | -15% | 4%[46.1 µM] | 0% | 14% | -2%[46.1 µM] | -10%
Cc1noc(C)c1COC(=O)c1cc2c3ccccc3n(C)c2s1 | i | -28% | -7% | 11µM* | ? | -18%
O=C(Nc1ccc2c(c1)OCCO2)c1cccc(C(=O)Nc2ccc3c(c2)OCCO3)c1 | -13% | ? | -10% | -3% | ? | 1%
COc1cc(C#Cc2c(-c3cncn3C)n(C)c3ccc(-c4ccc(OC)nc4)cc23)cc(OC)c1 | ? | nt | 28µM* | -33% | nt | ?
SMILES | VACV mCherry inh | MARV entry inh | Vaccinia Venus | HCV inhibitor | LASV entry inh | FMDV antiviral
Cc1ccc(S(=O)(=O)N2CCN(CC(=O)NC3CCCc4ccccc43)CC2)cc1C (configuration not stated) | -23% | ? | -5% | 32µM* | -10%[46.1 µM] | ?
COc1ccc(C2c3c(n(C)c4ccccc34)C(=O)N2CC(=O)Nc2ccc(Cl)cc2)cc1 (configuration not stated) | 0% | nt | -9% | nt | -5%[46.1 µM] | ?
CCOC(=O)c1cnc(-n2nc(C)cc2C)nc1N(C)C | nt | ? | nt | 14% | 16% | 0%
O=C1CCCC=C1C(O)COCc1ccccc1 (configuration not stated) | nt | 3%[14.2 µM] | nt | nt | nt | nt
CC(C)(C)C(=O)/C=c1\[nH]c(=O)/c(=C\c2ccccc2F)s1 | -3% | -17%[46.1 µM] | -27% | ? | -26%[46.1 µM] | -19%
CN(C)c1ccc(C(=C2C=CC(=[N+](C)C)C=C2)c2ccc(N(C)C)cc2)cc1 | 235% | nt | 10µM* | nt | nt | 18µM*
Cc1cc(-c2cc(F)cc3c2OC(CNC(=O)[C@@H]2CCC(=O)N2)C3)ccc1F (some centres not stated) | -7% | nt | 9% | nt | nt | 0%
Cc1ccccc1OCCn1cc(C(=O)c2ccco2)c2ccccc21 | -5% | ? | -4% | nt | -8%[46.1 µM] | -10%
Cc1cccc(NC(=O)c2ccc3ccccc3n2)c1C | -5% | ? | -10% | -19% | 10µM* | 9%
COc1ccc(Cl)cc1C(=O)Nc1ccc(NC(=O)C(C)C)cc1 | -14% | -17%[46.1 µM] | -16% | 4µM* | ? | -27%
CCOc1ccccc1OCC(=O)Nc1ccc2[nH]c(=O)[nH]c2c1 | nt | nt | nt | 13µM* | nt | -11%
[N-]=[N+]=Nc1ccc(C(=O)CSC[C@H](NC(=O)CC[C@H](N)C(=O)O)C(=O)NCC(=O)O)cc1 | nt | 5µM* | nt | nt | ? | nt
CN(C)c1ccc(/C=C/c2ccnc3cc(Cl)ccc23)cc1 | -16% | nt | 47% | nt | nt | nt
COc1ccc(CCNC(=O)C(=O)NCC2OCCN2S(=O)(=O)c2ccc(Cl)cc2)cc1 (configuration not stated) | ? | nt | -22% | 11µM* | nt | ?
CCN(c1ccccc1)S(=O)(=O)c1ccc(NCC2COc3ccccc3O2)nc1 (configuration not stated) | nt | ? | nt | 11µM* | 16µM* | ?
CCOc1cc(NCc2ccccc2)c2ncn(C(C)C)c2c1 | ? | nt | ? | 2.5µM* | nt | 0%

Screens (PubChem)
